Consider 25 compounds from PubChem BioAssay (NCATS).

Structures are written as SMILES. “And” between values parts separate entries of the source, which are not always exact repeats. Identical values can stand only once. Inconclusive results are not listed. Unmarked numbers belong to inactive results. The source made the active and inactive calls. Calls follow the shape of the dose curve; as a rule, active = well fitted inhibition curve with a large enough effect; inconclusive = small, poorly fitted or top-dose-only effect; inactive = flat fitted curve, though single readings scatter.

Assay [1] can be described thus: Drug repurposing screens with cells derived from glioblastoma tumor samples (AID 1345199). Also: nearly all actives have a fitted effect of over 40% in size. The following applies: GBM patient neurospheres viability, ATP luminescence, 48 h. In a few lines: (§1)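 Four patient lines of CD133+ GBM neurospheres were screened at several concentrations; hits were retested in those lines plus three slower-growing GBM lines, using 48-hour treatment and ATP-based viability.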

Another assay has as its system astro (control astrocytes). The assay is described as above. The following applies: viability, ATP luminescence, 48 h; series mostly up to 45.9 µM. In a few lines: as §1
The mark [2] stands for this setting: at 45.9 µM (top of the series), tumour line B.
Where [3] appears, read: at 45.9 µM (top of the series), tumour line D.
Setting [4] is: at 46.1 µM (top of the series), tumour line C.
Where [5] appears, read: at 46 µM (top of the series), tumour line A.
% is scaled to controls: 0 for no effect and ±100 for the full control effect; potency is read from the fitted curve at half-maximal effect.

Take `O=C(OC[C@H]1O[C@](O)(COC(=O)c2cccnc2)[C@@H](OC(=O)c2cccnc2)[C@@H]1OC(=O)c1cccnc1)c1cccnc1`: the figures for the activity, negative = cell killing in assay [1] (setting [2]), in assay [1] (setting [3]) and in assay [1] (setting [4]) were -19%, -0.117% and -25.9%, respectively. Further, the Potency entry in the assay on astro is “inactive”.
Regarding `COc1c(O[C@@H]2O[C@H](CO)[C@@H](O)[C@H](O)[C@H]2O)cc2c(c1OC)-c1ccc(SC)c(=O)cc1[C@@H](NC(C)=O)CC2`, the activity, negative = cell killing in assay [1] (at 21.2 µM (top of the series), tumour line B) was -28.7%; in assay [1] (at 21.2 µM (top of the series), tumour line D), -5.86%; in assay [1] (at 21.3 µM (top of the series), tumour line A), -6.81%. Further, the Potency entry with astro was “inactive”.
For `COc1cc(S(C)=O)ccc1-c1nc2ncccc2[nH]1` (stereo not given), the activity, negative = cell killing in assay [1] (setting [2]) is -1.29%; in assay [1] (setting [3]) it was -12%; in assay [1] (setting [4]), -12.6%. The Potency result in the assay with astro was “inactive”.
With `FC(F)(F)COCC(F)(F)F`, the activity, negative = cell killing was -8.9% in assay [1] (setting [2]), -17.5% in assay [1] (setting [3]) and -24.2% in assay [1] (setting [4]). Besides, in the assay with astro, the Potency entry was “inactive”.
As for `O=c1[nH]c(=O)n([C@H]2C[C@H](O)[C@@H](CO)O2)cc1/C=C/Br`, the activity, negative = cell killing in assay [1] (setting [2]) is -10.7%; in assay [1] (setting [3]), -3.23%; in assay [1] (setting [4]) it was -17.1%. For the same compound, the Potency result in the assay on astro is “inactive”.
Turning to `C[C@H](O)CN(C)C`, the results for the activity, negative = cell killing in assay [1] (setting [2]), in assay [1] (setting [3]) and in assay [1] (setting [4]) were -3.73%, -16.1% and -13.2%, respectively. For the same compound, the Potency entry in the assay on astro is “inactive”.
Regarding `N#Cc1ccc2c(c1)N(CCCN1CCC(O)CC1)c1ccccc1S2`, the activity, negative = cell killing is -29.3% in assay [1] (setting [2]) and 15.3% in assay [1] (setting [4]). For the same compound, the Potency in assay [1] (tumour line A) was 5.01 µM (active). Besides, the Potency entry in the assay with astro was “inactive”.
Consider `O=S(=O)(O)CCCS(=O)(=O)O`, for which the values for the activity, negative = cell killing in assay [1] (setting [2]), in assay [1] (setting [3]) and in assay [1] (setting [4]) were -8.81%, -10.4% and -13.4%, respectively. Besides, in the assay with astro, the Potency entry is “inactive”.
`Cc1ccc(S(=O)(=O)NC(=O)N[C@@H](C)Cc2ccccc2)cc1`: the activity, negative = cell killing is -12% in assay [1] (setting [2]), -19.4% in assay [1] (setting [3]) and -17.1% in assay [1] (setting [4]). Also, the Potency result in the assay with astro was “inactive”.
In the case of `NCC[C@H](O)C(=O)N[C@@H]1C[C@H](N)[C@@H](O[C@H]2O[C@H](CN)[C@@H](O)[C@H](O)[C@H]2O)[C@H](O)[C@H]1O[C@H]1O[C@H](CO)[C@@H](O)[C@H](N)[C@H]1O`, the figures for the activity, negative = cell killing in assay [1] (setting [2]), in assay [1] (setting [3]) and in assay [1] (setting [4]) were -16.5%, -17.9% and -4.11%, respectively. Moreover, the Potency result in the assay with astro was “inactive”.
Regarding `CC(C)CN(C[C@@H](OP(=O)(O)O)[C@H](Cc1ccccc1)NC(=O)O[C@H]1CCOC1)S(=O)(=O)c1ccc(N)cc1`, the values for the activity, negative = cell killing in assay [1] (setting [2]), in assay [1] (setting [3]) and in assay [1] (setting [4]) were -7.11%, -11.4% and -18.7%, respectively. The Potency entry with astro was “inactive”.
The like results for `CC(=NCc1ccccc1)c1ccccc1O` were, in that order, -12.5%, -14.9%, 6.85% and “inactive”.
For `COc1ccc(C(=O)c2ccc(C)cc2)c(O)c1`, in that order: -19.8%, -4.36%, -21.4% and “inactive”.
In the case of `CCOc1ccc(NC(=S)Nc2ccc(OCC)cc2)cc1`, the results for the activity, negative = cell killing in assay [1] (setting [2]), in assay [1] (setting [3]) and in assay [1] (setting [4]) were -13.1%, -11.1% and -27.8%, respectively. Moreover, the Potency entry in the assay with astro was “inactive”.
For `CC(C)C[C@@H](NC(=O)[C@@H](O)[C@H](N)Cc1ccccc1)C(=O)O`, in that order: -12.5%, -2.21%, -22.2% and “inactive”.
For `O=S(=O)(O)CC(S)CS` (stereo not given), in that order: -24.2%, -0.499%, -22% and “inactive”.
Turning to `O=C1CC[C@@H](C(=O)N[C@H]2C[C@@H]2c2ccccc2)N1`, the values for the activity, negative = cell killing in assay [1] (setting [2]), in assay [1] (setting [3]) and in assay [1] (setting [4]) were -8.87%, -2.23% and 4.74%, respectively. The Potency result in the assay with astro was “inactive”.
With `CC12CCC(C1)C(C)(C)C2=O` (stereo not given), the activity, negative = cell killing in assay [1] (setting [2]) is -4.04%; in assay [1] (setting [3]), -4.98%; in assay [1] (setting [4]) it was 19.6%. Further, the Potency result in the assay on astro is “inactive”.
With `C(=C\c1ccncc1)/c1ccccc1`, the activity, negative = cell killing in assay [1] (setting [2]) was -13.9% and -17.3%; in assay [1] (setting [3]), -13.7% and -5.95%; in assay [1] (setting [4]) it was -11.5%. The Potency result in the assay with astro is “inactive”.
Take `OC[C@H]1OC([S-])[C@H](O)[C@@H](O)[C@@H]1O.[Au+]` (stereo not given in full): the activity, negative = cell killing in assay [1] (setting [2]) was -5.43%; in assay [1] (setting [3]), -19.5%; in assay [1] (setting [4]), -19.6%. For the same compound, the Potency result with astro was “inactive”.
On to `C[C@@H]1C[C@H]2[C@@H]3CCC4=CC(=O)C=C[C@]4(C)[C@@]3(F)[C@@H](O)C[C@]2(C)[C@@]1(O)C(=O)COC(=O)c1cccc(S(=O)(=O)O)c1`, for which the activity, negative = cell killing is -14.3% in assay [1] (setting [2]), -16.1% in assay [1] (setting [3]) and -5.39% in assay [1] (setting [5]). Further, the Potency entry with astro is “inactive”.
In the case of `O=C(CCCN1CCC(C(=O)c2ccc(F)cc2)CC1)c1ccc(F)cc1`, the activity, negative = cell killing in assay [1] (setting [2]) is -22%; in assay [1] (setting [4]), -4.95%. The Potency in assay [1] (tumour line A) is 8.91 µM (active). The Potency result in the assay with astro is “inactive”.
`CO/N=C(\C(=O)N[C@@H]1C(=O)N2C(C(=O)[O-])=C(C[n+]3ccc(N)n3CCO)CS[C@H]12)c1csc(N)n1`: the activity, negative = cell killing is -6.9% in assay [1] (setting [2]), -6.66% in assay [1] (setting [3]) and -25.8% in assay [1] (setting [4]). Besides, in the assay with astro, the Potency result was “inactive”.
On to `Cc1cc2nc3c(=O)[nH]c(=O)nc-3n(C[C@H](O)[C@H](O)[C@H](O)COP(=O)(O)OP(=O)(O)OC[C@H]3O[C@@H](n4cnc5c(N)ncnc54)[C@H](O)[C@@H]3O)c2cc1C`, for which the activity, negative = cell killing was -13.1% in assay [1] (setting [2]), -9.51% in assay [1] (setting [3]) and -9.49% in assay [1] (setting [5]). The Potency result with astro was “inactive”.
Regarding `CC(CCc1ccc(O)cc1)NCC(O)c1ccc(O)cc1` (stereo not given), the activity, negative = cell killing is 1.78% in assay [1] (setting [2]), 4.34% in assay [1] (setting [3]) and 2.7% in assay [1] (setting [4]). The Potency result in the assay on astro is “inactive”.
